# Screens deposited in PubChem by National Center for Advancing Translational Sciences (NCATS).
# uPA surface inh: blocks generation of uPA at the cell surface; cell surface uPA generation assay, qHTS; actives 0.31% (n = 330,000); Potency, µM (series often up to 38.3 µM), without a hit: top-dose activity change, negative = inhibition, usual class: inhibitors; active = well fitted inhibition curve with a large enough effect; inconclusive = small, poorly fitted or top-dose-only effect; inactive = no such curve, though single readings can be large or run the other way; tested in mouse RAW 264.7 cells; also: potency is read from the fitted curve at half-maximal effect; % is scaled to controls: 0 for no effect and ±100 for the full control effect; nearly all actives have a fitted effect of over 55% in size
# GLP-1R agonist: activates the human GLP-1 receptor | P43220 | Potency, µM (highest dose often 45.6 µM), inactives show top-dose activation, hits mostly activators | HEK293 GLP-1R CRE-luciferase, luminescence, 4-6 h; cells express a hypersensitive GLP-1R form | actives 0.007% (n = 380,000) | AID 624172; also: potency is read from the fitted curve at half-maximal effect; % of control where 0% means no effect
# Target sequence (P43220 whole entry, looked up): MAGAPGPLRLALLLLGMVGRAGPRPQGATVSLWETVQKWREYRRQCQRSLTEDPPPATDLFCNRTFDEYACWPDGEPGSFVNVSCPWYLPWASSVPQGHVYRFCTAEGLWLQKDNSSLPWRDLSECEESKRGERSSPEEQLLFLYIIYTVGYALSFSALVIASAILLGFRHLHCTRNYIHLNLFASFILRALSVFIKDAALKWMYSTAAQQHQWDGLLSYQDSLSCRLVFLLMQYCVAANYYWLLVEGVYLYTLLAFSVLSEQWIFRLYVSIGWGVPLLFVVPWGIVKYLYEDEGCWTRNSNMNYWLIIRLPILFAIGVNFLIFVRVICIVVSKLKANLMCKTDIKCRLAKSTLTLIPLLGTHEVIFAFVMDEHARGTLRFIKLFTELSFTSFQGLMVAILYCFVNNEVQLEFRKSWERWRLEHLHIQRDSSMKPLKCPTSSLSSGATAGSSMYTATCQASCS
# MmCpn inh: inhibitors of Methanococcus maripaludis chaperonin TRiC (MmCpn). purified Mm-Cpn ATPase, ADP Transcreener TR-FRET. Potency, µM (highest dose often 76.9 µM), for inactives: at the top dose activity, negative = inhibition, most hits filed as inhibitors. actives 0.031% (n = 330,000). AID 504842; also: potency is read from the fitted curve at half-maximal effect; % is scaled to controls: 0 for no effect and ±100 for the full control effect; nearly all actives have a fitted effect of over 80% in size
#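 Compound-treated chaperonin, 25 nM final, turns over 10 uM ATP at 37°C for 30 min following a 10 min preincubation; ADP generated competes with ADP-d2 for Eu-cryptate antibody, lowering FRET.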
# CCT modulator: cytosolic chaperonin activity modulation. purified chaperonin ATPase assay, HTRF ADP detection, 30 min. activity change, % (test concentration not listed), hits read low. actives 0.3% (n = 360,000). AID 651819; in the data active = activity change below about -30%; also: % is scaled to controls: 0 for no effect and ±100 for the full control effect
#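 TRiC (40 or 20 nM final, by batch activity) in 30 mM Tris pH 7.4, 100 mM KCl, 5 mM MgCl2, 1 mM DTT was treated with compound at 76 uM single dose, then 10 uM ATP, 30 min at 37 °C. ADP was read by HTRF Transcreener.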
# GLP-1R inv ag: GLP-1 receptor (human) inverse agonism; AID 624417; Potency, µM (series often up to 38.3 µM), inactives show at the highest dose activity change, negative = inhibition, hits mostly inhibitors; P43220; actives 1.6% (n = 410,000); HEK293 GLP-1R CRE-luciferase, luminescence, 24 h; GLP-1R form is constitutively active; also: potency is read from the fitted curve at half-maximal effect; % is scaled to controls: 0 for no effect and ±100 for the full control effect; nearly all actives have a fitted effect of over 55% in size
#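 Luminescence readout: a drop in cAMP-driven luciferase signal flags inverse agonism at a constitutively active GLP-1R stably expressed in HEK293. Compound exposure lasted 24 hr at 37 deg C, 5% CO2.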
# GLP1R cytotox: cytotoxicity in counter-screen for GLP-1R inverse agonists. HEK293 cAMP-luciferase reporter cells, luminescence, 24 h. Potency, µM (series often up to 38.3 µM), without a hit: at the highest dose activity change, negative = inhibition, usual class: inhibitors. actives 0.13% (n = 410,000). AID 624418;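 also: loss of luciferase light is scored as toxicity; potency is read from the fitted curve at half-maximal effect; % is scaled to controls: 0 for no effect and ±100 for the full control effect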
#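 A 23 nL compound transfer followed 12 hours of cell culture at 37 deg C; exposure then lasted 24 hr. Luciferase assay detection reagent was dispensed and plates read for luminescence after a 12 min room-temperature wait.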
# An asterisk follows results filed as active; ? = inconclusive; . = not tested or not shown. In the library only some 2.2% were active in any assay of this set; here they are far more common. Unless noted, calls follow the shape of the dose curve; as a rule, active = well fitted curve in the direction sought with a large enough effect; inconclusive = small, poorly fitted or top-dose-only effect, or another doubt; inactive = no such curve, though single readings can be large; an effect the other way counts as inactive or inconclusive.
SMILES,uPA surface inh,GLP-1R agonist,MmCpn inh,CCT modulator,GLP-1R inv ag,GLP1R cytotox
Cc1cc(C)c2sc(N(CCCN(C)C)C(=O)c3ccc(S(=O)(=O)N(C)Cc4ccccc4)cc3)nc2c1,?,-9.6%,0.4%,-0.8,11.2µM*,?
O=C(CSCc1ccc(F)cc1)N1CCc2c([nH]c3ccccc23)C1c1ccc(Cl)cc1 (stereo not drawn),.,.,.,.,?,-8.6%
Cc1ccc(C)c(NC(=S)N(CCc2nc3cc(C)c(C)cc3[nH]2)Cc2cccnc2)c1,4.0%,-4.0%,5.1%,-57.7*,-0.9%,-17.3%
O=C(NCCCCc1ccccc1)C1CC(c2cccc(F)c2)=NO1 (stereo not drawn),-0.6%,15.2%,0.8%,-33.9*,4.6%,4.5%
CC1OC(CC(=O)O)CC2=C1C(=O)c1c(O)cccc1C2=O (stereo not drawn),-8.9%,-27.9%,.,0.1,?,0.891µM*
CCOC(=O)c1c(CC(C)C)csc1NC(=O)c1ccccc1C(=O)O,7.0%,-2.0%,-23.3%,0.2,11.2µM*,-10.4%
O=C(c1ccccc1)C(CN1CCCCC1)c1ccccc1 (stereo not drawn),-9.9%,-7.4%,.,-3.9,2.82µM*,?
Cc1ccc2ccc(C(Nc3ccccc3)c3ccccc3)c(O)c2n1 (stereo not drawn),.,.,.,.,6.31µM*,5.5%
Cc1nc(NC(=O)c2ccco2)sc1-c1csc(Nc2ccc(Cl)cc2Cl)n1,5.5%,2.7%,-15.1%,0.2,18.7%,-3.2%
CCCC(=NC(C)CC)C1=C(O)CC(c2ccccc2)CC1=O (stereo not drawn),-1.5%,10.4%,-1.8%,-0.3,10µM*,8.0%
Cc1[nH]c2ccc(F)cc2c1CCN(Cc1cccnc1)C(=S)Nc1cccc(F)c1,1.1%,12.8%,1.5%,-0.3,10µM*,-10.9%
CSc1cccc(Nc2nc3c(S(=O)(=O)c4ccccc4)nnn3c3ccc(Cl)cc23)c1,.,.,.,.,-2.7%,29.7%
CCCCC(CC)C(=O)Oc1ccc(O)c(C(C)(C)C)c1 (stereo not drawn),6.6%,16.7%,3.1%,1.7,5.62µM*,?
CCOc1ccc(C[C@H]2NC(=O)CCSSC[C@@H](C(=O)N3CCC[C@H]3C(=O)N[C@@H](CCCN)C(=O)NCC(N)=O)NC(=O)[C@H](CC(N)=O)NC(=O)[C@H]([C@@H](C)O)NC(=O)[C@H]([C@@H](C)CC)NC2=O)cc1,.,3.8%,.,.,.,.
Cc1nc2c(-c3ccccc3)c(C)nn2c(C)c1CCC(=O)NCc1ccco1,5.0%,12.3%,-0.5%,0.8,6.5%,26.2%
CN=C1C=CC(=C(c2ccc(N(C)C)cc2)c2ccc(N(C)C)cc2)C=C1,.,-3.8%,.,.,.,.
S=C(Nc1ccc(Cl)cc1Cl)N1CCCCC1,-4.0%,0.7%,2.2%,-65.9*,-26.4%,-7.0%
COc1cc(NC(=O)c2nnn(CC(=O)Nc3ccccc3)c2N)cc(OC)c1,.,.,.,.,3.9%,-3.2%
COc1ccc(CNC(c2ccccc2)c2ccc(Cl)cc2)cc1 (stereo not drawn),0.7%,4.8%,1.4%,0.9,?,0.1%
CSc1ccccc1NC(=O)CN(C)Cc1ccc(Br)cc1,-7.8%,17.4%,-1.5%,0.3,7.08µM*,10.9%
COc1ccc(CNC(=O)CCC2N=C3c4ccccc4N=C(SCc4ccc(F)cc4)N3C2=O)cc1 (stereo not drawn),.,.,.,.,?,1.4%
CC(=O)c1cccc(NC(=O)CC(c2ccc(C)cc2)N2Cc3ccccc3C2=O)c1 (stereo not drawn),.,9.3%,.,.,-6.8%,-18.8%
C=CCc1c(C)nc2cc(-c3ccc(C)cc3)[nH]n2c1=O,11.2µM*,0.3%,1.8%,-1.3,?,-10.2%
COc1ccc(C2/C(=C(\O)c3ccc4c(c3)OCCO4)C(=O)C(=O)N2Cc2cccnc2)cc1 (stereo not drawn),-3.8%,-4.5%,?,-57.9*,16.7%,0.3%
CCC(C)(C)NC(=O)CSc1nc(Cc2ccccc2)nc2ccccc12,1.5%,-1.7%,0.0%,2.9,4.47µM*,-23.2%
